N370S GC – qHTS Assay for Inhibitors and Activators of N370S glucocerebrosidase as a Potential Chaperone Treatment of Gaucher Disease | Lysosomal acid glucosylceramidase (Homo sapiens), P04062 | N370S GC spleen homogenate, 4MU-glucoside fluorescence | Potency, µM (series often up to 59.4 µM), for the others: at the highest dose activity change, negative = inhibition, hits mostly inhibitors | actives 0.092% (n = 330,000) | AID 2101, 2009;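 also: potency is read from the fitted curve at half-maximal effect; 0% = full enzyme activity and -100% = no enzyme basal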
GAA spleen mod – qHTS Assay for Inhibitors and Activators of Human alpha-Glucosidase From Spleen Homogenate | AID 2112, 2009 | Potency, µM (doses to about 79.9 µM), for inactives: at the highest dose activity change, negative = inhibition, actives largely listed as inhibitors | Lysosomal alpha-glucosidase (Homo sapiens), P10253 | actives 0.006% (n = 240,000) | human spleen homogenate, 4-MU-alpha-glucoside fluorescence;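 also: potency is read from the fitted curve at half-maximal effect; 0% = enzyme with vehicle and -100% = no enzyme basal signal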
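AC50 values come from Hill-equation fits of concentration-response data, normalized to no-enzyme and full-activity controls. Enzyme source: 1 ug human spleen homogenate; 1 mM fluorogenic 4-MU glucoside, pH 5.0 citrate buffer, 37 C, 40 min.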
GAA glycogen mod – qHTS Assay for Inhibitors and Activators of Human alpha-Glucosidase Cleavage of Glycogen | Potency, µM (highest dose often 76.4 µM), for inactives: top-dose activity change, negative = inhibition, actives largely listed as inhibitors | recombinant GAA, glycogen substrate, Amplex Red glucose oxidase fluorescence | AID 2100, 2009 | Lysosomal alpha-glucosidase (Homo sapiens), P10253 | actives 0.38% (n = 300,000);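 also: potency is read from the fitted curve at half-maximal effect; 0% = full enzyme reaction and -100% = no-enzyme basal signal; the screen sought inhibitors and activators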
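qHTS, 1536-well; enzyme 4 nM final; cpd up to 77 uM; substrate bovine liver glycogen 30 ug; 50 mM citrate/phosphate pH 5.0, 0.01% Tween-20; 37 C, 40 min; Amplex Red detection 45 min RT; Hill fit → AC50.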
GLA inh pH 4.5 – qHTS Assay for Inhibitors of Human alpha-Galactosidase at pH 4.5 | purified enzyme, 4-MU-alpha-Gal fluorescence, pH 4.5 | activity change, negative = inhibition, % at 105 µM | 230,000 tested, under 10 active | AID 1467, 2008;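 also: 0% = full activity with enzyme and -100% = basal without enzyme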
GAA inh – qHTS Assay for Inhibitors of Human alpha-Glucosidase as a Potential Chaperone Treatment of Pompe Disease. Lysosomal alpha-glucosidase (Homo sapiens), P10253. purified human GAA, 4-MU-alpha-glucoside fluorescence. Potency, µM (doses to about 76.9 µM), inactives show at the top dose activity change, negative = inhibition, actives largely listed as inhibitors. actives 0.005% (n = 200,000);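 also: potency is read from the fitted curve at half-maximal effect; plate controls were uninhibited enzyme wells for no effect and no-enzyme background for full effect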
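Read-out is 4-methylumbelliferone fluorescence (Ex 365/Em 440 nm) after NaOH/glycine stop at pH 10. Enzyme 4 nM, substrate 400 uM, pH 5.0 citrate buffer, 20 min room temperature; AC50 from Hill-equation concentration-response.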
GLA spleen mod – qHTS Assay for Inhibitors and Activators of Human alpha-Galactosidase From Spleen Homogenate; human spleen homogenate, 4MU-alpha-Gal fluorescence, 40 min; Potency, µM (doses to about 80 µM), for inactives: top-dose activity change, negative = inhibition, hits mostly inhibitors; actives 0.008% (n = 240,000); AID 2107, 2009;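 also: potency is read from the fitted curve at half-maximal effect; 0% = enzyme with vehicle and -100% = no enzyme basal signal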
Target sequence (P06280 32-429 limits assumed): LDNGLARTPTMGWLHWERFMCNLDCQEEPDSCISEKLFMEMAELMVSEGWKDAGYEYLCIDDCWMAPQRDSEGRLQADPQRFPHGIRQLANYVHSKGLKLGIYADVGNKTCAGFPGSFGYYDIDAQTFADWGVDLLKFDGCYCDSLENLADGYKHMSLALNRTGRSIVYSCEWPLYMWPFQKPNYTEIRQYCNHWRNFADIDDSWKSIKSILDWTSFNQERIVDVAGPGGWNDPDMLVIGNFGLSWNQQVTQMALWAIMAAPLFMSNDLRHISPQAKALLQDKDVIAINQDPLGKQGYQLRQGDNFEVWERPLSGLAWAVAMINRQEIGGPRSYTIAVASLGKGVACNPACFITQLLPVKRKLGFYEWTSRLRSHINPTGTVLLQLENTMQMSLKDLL
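Human spleen homogenate (1 ug) as enzyme source, 4-methylumbelliferyl-alpha-D-galactopyranoside 1 mM final, citrate/phosphate pH 5.0 with 0.01% Tween-20. Compounds 40 min at 37C, NaOH/glycine stop; fluorescence Ex 365/Em 440, Hill-fit AC50.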
Starred values were filed as active, the others as inactive; ? = inconclusive; . = no result shown; [ ] = another dose, or the depositor's remark. The list is not random: actives were taken first. Their share in the collection is about 0.43%. Calls follow the shape of the dose curve; as a rule, active = well fitted curve in the direction sought with a large enough effect; inconclusive = small, poorly fitted or top-dose-only effect, or another doubt; inactive = no such curve, though single readings can be large; an effect the other way counts as inactive or inconclusive.

SMILES	N370S GC	GAA spleen mod	GAA glycogen mod	GLA inh pH 4.5	GAA inh	GLA spleen mod
COc1ccc(CC(N)C(=O)N[C@H]2[C@@H](O)[C@H](n3cnc4c(N(C)C)ncnc43)O[C@@H]2CO)cc1 (some centres undefined)	-2.0%	-0.4%	.	0.7	.	-4.6%
O=c1ccc2cc3ccoc3cc2o1	3.5%	13.7%	-5.8%[76.3 µM]	-2.6	.	-9.7%
O=C(O)COc1ccc(/C=N/n2c(COc3ccccc3)nc3ccccc3c2=O)cc1	0.0%	-2.9%	15.9%	-8.4	-0.1%	-0.6%
CC(C)(C)NC(=O)C1CCN(S(=O)(=O)c2cccc3nsnc23)CC1	8.9%	.	-6.8%[76.3 µM]	.	.	.
O=C(Cc1ccccc1)NNc1ccc2ccccc2c1	3.7%	0.3%	25.1µM*	-4.2	-3.0%	-0.9%
Cc1ccc([N+](=O)[O-])cc1-c1[nH]c(-c2ccc(O)c(O)c2)nc1-c1ccccc1	?	0.8%	14.1µM*	6.7	-14.1%	3.8%
Cc1ccc(CNC(=O)Nc2cccs2)cc1	10.3%	-6.6%	28.2µM*	-2.8	-5.6%	5.8%
Oc1ccc(/C=N/Nc2ccc(C(F)(F)F)cn2)cc1	-1.2%	-4.6%	22.4µM*	-11.5	-9.6%	12.8%
COc1ccc(N2C(=O)C(Cl)=C(Nc3c(C)n(C)n(-c4ccccc4)c3=O)C2=O)cc1	-1.7%	1.8%	25.1µM*	-14.0	5.6%	-1.9%
Oc1ccc(C2Nc3cccc4cccc(c34)N2)c(O)c1	-3.9%	-5.0%	19.8µM*	-24.7	2.7%	8.3%
CS(=O)(=O)Nc1c(O)ccc2c1CCCC2C1=NCCN1 (centres undefined)	-1.0%	2.9%	.	.	.	-9.8%
Cc1ccc(NC(=O)CCCc2nnc3n(C)c(=O)c4sccc4n23)cc1C	.	.	-4.1%[76.3 µM]	.	.	.
Cc1cccc(C(=O)Nc2c(-c3ccc(F)cc3)nc3ccccn23)c1	.	.	-7.0%[76.3 µM]	.	.	.
CCOc1cccc(/C=N/NC(=S)Nc2ccccc2[N+](=O)[O-])c1O	2.1%	-0.1%	2.5%	-7.8	2.8%	-5.8%
Cc1ccc(-n2c(CNc3cccc(Cl)c3)n[nH]c2=S)cc1	2.2%	-2.4%	28.2µM*	9.6	-3.4%	-1.7%
O=c1c2ccccc2[nH]c2ccc(O)cc12	-6.7%	.	20µM*	.	.	.
Cc1ccn2c(NC3CCCC3)c(-c3ccncc3)nc2c1	-3.1%	3.0%	28.2µM*	3.4[21.1 µM]	-9.6%	6.3%
O=C(O)C1OC(Oc2cc3oc(-c4ccccc4)cc(=O)c3c(O)c2O)C(O)C(O)C1O (centres undefined)	22.1%	-4.4%	6.31µM*	2.4	2.4%[15.4 µM]	-2.3%
CN1CCN(C2Cc3ccccc3Sc3ccc(Cl)cc32)CC1 (centres undefined)	?	5.0%	.	-9.0	.	0.7%
CCCCN(CC)CCCNC(=O)c1cn(CC)c2ccc(S(=O)(=O)N3CCOCC3)cc2c1=O	.	.	10.3%[76.3 µM]	.	.	.
CC(=O)Oc1cc2oc(=O)cc(C)c2cc1OC(C)=O	?	?	7.88µM*	?	?	?
CCN(CC)c1ccc(/C=N/Nc2ccccc2)c(O)c1	2.3%	5.6%	17.6µM*	-10.5	-10.3%	-1.1%
CCOC(=O)OCC1OC(c2ccccc2)C=CC1Oc1ccc(F)cc1C (centres undefined)	17.7%[12.8 µM]	-0.6%[17.4 µM]	.	.	.	-28.8%[17.5 µM]
Oc1ccccc1N=Cc1ccc[nH]1	2.1%	3.6%	2.82µM*	2.7	1.2%	4.6%
Cc1cc(OCCn2cc(/C(N)=N/O)c3ccccc32)ccc1Cl	?	-20.2%	17.8µM*	2.3	-4.8%	1.8%
SMILES	N370S GC	GAA spleen mod	GAA glycogen mod	GLA inh pH 4.5	GAA inh	GLA spleen mod
CCOc1cc(/C=C2/NC(=O)N(Cc3ccccc3F)C2=O)ccc1O	-5.6%	-17.3%	5.62µM*	-7.9	1.2%	5.3%
CCc1ccc2nc3n[nH]c(N)c3cc2c1	-0.5%	-3.1%	17.8µM*	7.0	1.5%	-8.3%
COCCCNC(=S)NNC(=S)Nc1ccccc1	-13.6%	-1.9%	6.26µM*	-5.0	-2.2%	1.7%
Cc1cc(=O)c2c(O)c3c(O)cc(=O)c4c3c3c(cc(O)c1c23)C(C)(C)C=4O	6.9%	-7.3%	.	-1.5	.	13.9%
COCC#Cc1ccc(C2C(C)CCC3C(=O)N4C(CCC(C)C4c4ccc(C#CCOC)cc4)C(=O)N32)cc1 (centres undefined)	-17.6%[12.8 µM]	2.4%[17.4 µM]	.	.	.	-2.8%[17.5 µM]
Cc1cc(O)c(/C=N/Nc2ccccc2Cl)c(=O)o1	-2.2%	-3.6%	25.1µM*	-4.1	-1.3%	8.7%
CC(C)(C)NC(=S)Nc1ccc(Br)cc1	6.8%	-3.5%	-12.1%	-10.8	-14.0%	-3.6%
COc1ccc(NC(=S)NNC(=O)c2cccnc2)cc1OC	-10.0%	-6.1%	3.95µM*	2.0	-6.7%	6.8%
CCN(C(=O)CN1CCN(c2ccccc2O)CC1)c1c(N)n(Cc2ccccc2)c(=O)[nH]c1=O	16.0%	2.2%	9.92µM*	2.1	-5.8%	-1.6%
CC(C)CC(C(=O)NCCc1ccccc1)N1Cc2ccccc2C1=O (centres undefined)	.	.	-6.6%[76.3 µM]	.	.	.
Cc1ccc(NCc2n[nH]c(=S)n2-c2cccc(Cl)c2)cc1	21.8%	-3.2%	?	16.3	1.2%	-7.1%
COc1ccccc1CNC(=O)Nc1cccs1	26.4%	0.2%	28µM*	-12.0	-3.0%	1.0%
CC12CCC(C(=O)NNc3ccc([N+](=O)[O-])cc3)(OC1=O)C2(C)C (centres undefined)	-16.4%	-4.3%	?	-14.2	.	-4.2%
c1ccc(CNc2nc(-c3cccs3)nc3ccccc23)cc1	0.501µM*	-3.2%	7.0%	-6.4	-3.0%	-4.6%
NC(=O)c1c(NC(NC(=O)c2ccco2)C(=O)c2ccc(Cl)cc2)sc2c1CCCC2 (centres undefined)	26.5%	-17.4%	-0.6%	-3.2	-11.6%	-6.8%
O=C(CN1CCN(S(=O)(=O)c2ccc(Cl)cc2)CC1)c1ccc(O)c(O)c1	-27.8%	.	8.91µM*	.	.	.
CC(=O)c1ccc(NC(=O)COc2ccccc2-c2nc(C(C)C)no2)cc1	.	.	-9.8%[76.3 µM]	.	.	.
COc1ccc(-c2nc(C#N)c(NCC3CCCO3)o2)cc1 (centres undefined)	0.0%	-15.9%	28.2µM*	0.8	-8.2%	-18.1%
NC(=O)[C@H]1CCCN1C(=O)[C@H](Cc1cnc[nH]1)NC(=O)[C@@H]1CCC(=O)N1	-1.0%	-2.9%	.	.	.	-6.8%
COc1cccc(-c2ccc3ncnc(NCc4ccc(OC)cc4OC)c3c2)c1	-9.8%	-0.2%	.	.	.	-3.6%
c1ccc(-c2ccc3c(c2)NCCN3)cc1	-12.3%	-5.0%	8.91µM*	6.5	.	-8.5%
